Anthrax LF inh2: Bacillus anthracis LF protease inhibitors, primary screen, biochemical, multiplex microsphere, MLPCN library. Lethal factor (Bacillus anthracis), P15917. multiplex microsphere protease cleavage assay. inhibition, % at 10 µM. 360,000 compounds, 0.12% hits. AID 588501, 2011
Bead autofluor: counter-screen for toxin protease inhibitors: compound fluorescence; compound autofluorescence counterscreen, microsphere flow cytometry; hits give high values; fluorescence intensity (test concentration not listed); 360,000 compounds, 3.1% hits; in the data active = fluorescence intensity above about 16000; inconclusive = no clear call, values can overlap the other calls
Mtb FBA inh: Mtb FBA enzyme inhibitors, primary screen, biochemical, fluorescence, strain H37Rv; Fructose-bisphosphate aldolase (Mycobacterium tuberculosis (strain ATCC 25618 / H37Rv)), …; inhibition, % at 1 µM; AID 588726, 2011; purified M. tuberculosis FBA, fluorescence read-out; 360,000 compounds, 2.3% hits; in the data active = inhibition above about 27%
Target sequence (P9WQA3 whole entry, looked up): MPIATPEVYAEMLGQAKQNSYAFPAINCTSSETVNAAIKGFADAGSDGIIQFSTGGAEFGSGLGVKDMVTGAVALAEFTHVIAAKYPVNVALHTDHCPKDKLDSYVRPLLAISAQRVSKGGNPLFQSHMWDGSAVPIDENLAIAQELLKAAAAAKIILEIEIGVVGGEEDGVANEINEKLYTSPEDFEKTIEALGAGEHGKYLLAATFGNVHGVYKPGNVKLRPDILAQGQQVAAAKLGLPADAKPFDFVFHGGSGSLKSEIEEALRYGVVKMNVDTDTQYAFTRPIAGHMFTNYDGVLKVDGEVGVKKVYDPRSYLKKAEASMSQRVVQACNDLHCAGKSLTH
BoNT-A LC inh2: BoNT/A light chain protease inhibitors, primary screen, biochemical, flow cytometry, MLPCN library. inhibition, % at 10 µM. 360,000 compounds, 0.17% hits. multiplex microsphere protease substrate cleavage. Botulinum neurotoxin type A light chain protease (Clostridium botulinum A str. ATCC 3502). AID 588499, 2011
BoNT-F LC inh: BoNT/F light chain protease inhibitors, primary screen, biochemical, flow cytometry, MLPCN library. AID 588497, 2011. Multiplex microsphere protease cleavage assay. inhibition, % at 10 µM. 360,000 compounds, 0.22% hits. Botulinum neurotoxin type F light chain protease (Clostridium botulinum); in the data active = inhibition above about 35%, passing the limit was not always enough; inconclusive = no clear call, values can overlap the other calls
GDH-TPI inh: GDH-TPI coupling enzyme inhibitors, primary screen, artefact control for M. tuberculosis FBA inhibitor project, biochemical, absorbance, full deck. GDH-TPI coupled enzyme counterscreen, NADH absorbance. inhibition, % at 4.8 µM. 360,000 compounds, 1.2% hits. AID 588335, 2011; in the data active = inhibition above about 30%
A number is an active result; 0 = inactive; ? = inconclusive; - = not tested or not shown. Only some compounds are listed: those with a hit (about 6.7% of all), similar ones and a draw of the others. Rule as the data show it, unless noted: active = inhibition above about 30%; inconclusive = no clear call, values can overlap the other calls; inactive = below that.

SMILES | Anthrax LF inh2 | Bead autofluor | Mtb FBA inh | BoNT-A LC inh2 | BoNT-F LC inh | GDH-TPI inh
CCOc1ccccc1NC(=O)CN(c1ccc(OC)cc1)S(=O)(=O)c1c(C)noc1C | 0 | 16905 | 0 | 0 | 0 | 0
CCN(CC)c1ccc(N=Cc2c(O)n(-c3ccccc3)c(=O)[nH]c2=O)cc1 | 0 | 0 | 0 | 0 | 0 | 0
CC1CCCN(CCC(=O)Nc2ccc(F)c(F)c2)C1 (stereo not drawn) | 0 | 0 | 0 | 0 | ? | 0
CCNC(=O)COC(=O)C1CCC(=O)N(c2ccc(OC)cc2)C1c1ccc(OC)cc1 (stereo not drawn) | 0 | 21386 | 0 | 0 | 0 | 0
CC(C)c1ccc(NC(=S)NCc2cccs2)cc1 | 0 | 21787 | 0 | 0 | 0 | 0
O=S(=O)(c1ccccc1)c1nc(-c2ccco2)oc1NCCN1CCOCC1 | 0 | 23098 | 0 | 0 | 0 | 0
C=CCn1c(/N=C/c2ccc(N(C)C)cc2)nc2ccccc21 | 0 | 0 | 0 | 0 | 0 | 0
O=C(CN1CCCCC1)Nc1cccc(Oc2ccccc2)c1 | 0 | 23011 | 0 | 0 | 0 | 0
Cc1ccc(C(c2nnnn2CS(=O)(=O)c2ccc(C)cc2)N2CCCC2)cc1 (stereo not drawn) | 0 | 0 | 0 | 0 | 0 | 0
O=C(NC1CCCC1)C(c1ccco1)N(Cc1ccccc1)C(=O)c1csnn1 (stereo not drawn) | 0 | 20226 | 0 | ? | 0 | 0
O=C(NC1CCCC1)c1cc(S(=O)(=O)N2CCCC2)ccc1Cl | 0 | 0 | 0 | 0 | 0 | 0
Cc1noc(C)c1CSc1nnc(-c2cc(Cl)ccc2Cl)n1N | 0 | 0 | 0 | 0 | 0 | 0
COC(=O)CC1COc2ccccc2N1C(=O)c1ccc(OC)cc1 (stereo not drawn) | 0 | 21654 | 0 | ? | 0 | 0
C=CCSc1nnc2c(n1)OC(c1cccnc1)Nc1ccccc1-2 (stereo not drawn) | 0 | 0 | 0 | 0 | 0 | 0
O=C(O)CCn1c(-c2ccccn2)nc2ccccc21 | 0 | 0 | 27.1 | 0 | ? | 0
O=C(NCc1ccncc1)c1ccc(Cn2cc(C(F)(F)F)ccc2=O)cc1 | 0 | ? | 0 | ? | 0 | 0
COc1ccc(CN2CCc3cc(OC)c(OC)cc3C2)cc1O | 0 | 0 | 0 | 0 | 0 | 0
CCCN(CCC)c1nc2ccccc2nc1C(C#N)C(=O)OCCOC (stereo not drawn) | 0 | 0 | 0 | 0 | 0 | 0
O=C(OCCN1CCOCC1)c1ccccc1 | 0 | 0 | 0 | 0 | 0 | 0
COc1ccccc1C(=O)NC(=S)/C=C1/N(C)c2ccccc2C1(C)C | 0 | 0 | 0 | 49.2 | 0 | 0
CCOC(=O)c1[nH]c2ccc(Cl)cc2c1-c1ccccc1 | 0 | 0 | 0 | 0 | 0 | 0
NC(=O)C1CCN(C(=O)c2ccc3nc(-c4ccccc4)c(-c4ccccc4)nc3c2)CC1 | 0 | 0 | 65.9 | 0 | 0 | 0
COc1ccc(-c2cn3c(C)c(C(=O)NC(C)C)sc3n2)cc1 | 0 | 23094 | 0 | 0 | 0 | 0
CN(C)c1ccc(NC(=O)Nc2ccc3c(c2)c(=O)n(C)n3Cc2ccccc2)cc1 | 0 | 0 | 0 | 0 | 0 | 0
COc1ccc2[nH]c(=O)c(CN(C(=O)c3ccccn3)C3CCCCC3)cc2c1 | 0 | 0 | 0 | 0 | 0 | 0
SMILES | Anthrax LF inh2 | Bead autofluor | Mtb FBA inh | BoNT-A LC inh2 | BoNT-F LC inh | GDH-TPI inh
O=c1c2cc(N3CCOCC3)ccc2[nH]c(=S)n1Cc1ccc(Cl)cc1 | 0 | 16514 | 0 | 0 | 0 | 0
c1ccc(N2CCN(c3nc(-c4ccccn4)nc4ccccc34)CC2)cc1 | 0 | 0 | 0 | 0 | 0 | 0
Cc1ccccc1NC(=O)COc1coc(CN2CCCc3ccccc32)cc1=O | 0 | 0 | 0 | 0 | 0 | 0
COc1ccc(N(CC(=O)Nc2cccc(C)c2C)S(=O)(=O)c2c(C)[nH]c(=O)[nH]c2=O)cc1 | 0 | 0 | 0 | 0 | 0 | 0
COc1ccc(-c2[nH]ncc2CN2CCC(N3CCSCC3)CC2)c(F)c1 | 0 | 0 | 0 | 0 | 0 | 0
Oc1c(Cl)cc(Cl)cc1CNc1ccc(Br)cn1 | 0 | 0 | 0 | 0 | 0 | 0
O=C(N/N=C/C=C/c1ccccc1[N+](=O)[O-])c1ccncc1 | ? | 0 | 0 | 0 | 56 | 0
Cc1nn(CCC(=O)O)c(C)c1C | 0 | 0 | 0 | 0 | 0 | 0
O=C(CSc1nc2scc(-c3ccccc3)c2c(=O)[nH]1)NCCc1ccccc1 | 0 | 0 | 0 | 0 | 0 | 0
Cc1ccc(S(=O)(=O)n2c(C)nc3ccccc32)cc1 | 0 | 0 | 0 | 0 | 0 | 0
COc1ccc(CN2C(=O)NC3(CCCCC3)C2=O)cc1F | 0 | 22242 | 0 | ? | 0 | 0
COCCNC(=O)c1cc2c3ccccc3n(C)c2s1 | 0 | 0 | 0 | ? | 0 | 47
Cc1ccc(/C=N/NC(=O)c2ccccn2)s1 | 0 | 0 | 0 | 0 | 0 | 31.6
N/C(=N\OC(=O)c1ccccc1)C(Cc1ccccc1)C(=O)NOC(=O)c1ccccc1 (stereo not drawn) | 0 | 0 | 0 | 0 | 0 | 0
CCC(=O)Nc1ccc(NC(=S)NC(=O)/C=C/c2ccco2)cc1 | 0 | 0 | 0 | ? | ? | 48
Cc1cc(=O)oc(C)c1C(=O)NCCN1CCOCC1 | 0 | 22773 | 0 | ? | 0 | 0
CCOc1cc(/C=N/NC(=O)c2cccs2)cc([N+](=O)[O-])c1O | 0 | 0 | 0 | 0 | 0 | 0
CC(C)(C)C(=O)NC1(C(F)(F)F)N=C2SCCN2C1=O (stereo not drawn) | 0 | 0 | 0 | 0 | 0 | 0
CC(=O)N1CCc2nc3ccccc3cc21 | 0 | 0 | 0 | 0 | 0 | 0
COC(=O)C1=CN(Cc2ccc(OC)c(OC)c2)C=C(C(=O)OC)C1c1cccc(OC)c1OC | 0 | 0 | 140 | 0 | 0 | 0
COc1ccccc1-n1c([S-])c(C(=O)Nc2ccccc2C(F)(F)F)[n+]2ccc(C(=O)NCCO)cc12 | 0 | 0 | 0 | 36.5 | 0 | 0
CCOC(=O)c1ccc2c(c1)sc(=NC(=O)c1ccco1)n2CCOC | 0 | 0 | 0 | 0 | 0 | 0
Cc1ccc(-c2nnc(SCC(=O)O)n2N)cc1 | 0 | 22439 | 0 | ? | 0 | 0
CCCn1c(-c2cccnc2Cl)nc2cc(Cl)c(Cl)cc21 | 0 | 21449 | 0 | 0 | 0 | 0
COc1ccc(CCNC(=O)c2nonc2N)cc1OC | 0 | 20897 | 0 | 0 | 0 | 0
SMILES | Anthrax LF inh2 | Bead autofluor | Mtb FBA inh | BoNT-A LC inh2 | BoNT-F LC inh | GDH-TPI inh
CC(=O)c1ccccc1NS(=O)(=O)c1ccccc1Cl | 0 | 0 | 0 | 0 | 0 | 0
COc1ccccc1/C=C/C=N/NC(=O)CN1CCN(S(=O)(=O)c2ccc(C)cc2)CC1 | 0 | 0 | 0 | 0 | 0 | 33
COC(=O)Cn1c(=NC(=O)c2ccc(S(=O)(=O)N3CCOCC3)cc2)sc2cc(S(N)(=O)=O)ccc21 | 0 | 0 | 0 | 0 | 0 | 32
Nc1nonc1-c1nc2ccccc2n1CC(=O)NC1CCCC1 | - | - | 0 | - | - | 0
O=C(c1ccccc1)c1nc2ccccc2n(CCCn2c(=O)c(C(=O)c3ccccc3)nc3ccccc32)c1=O | 0 | 16402 | 0 | 0 | 0 | 0
CN1CCN(CCC(=O)N/N=C/c2cc([N+](=O)[O-])ccc2O)CC1 | 0 | 0 | 0 | 0 | 0 | 0
O=C(CCCN1C(=O)/C(=C/c2ccc(F)cc2)SC1=S)NC1CCS(=O)(=O)C1 (stereo not drawn) | 0 | 0 | 0 | 0 | 0 | 0
